Records with an inconclusive call do not appear. Where a call stands in place of a potency, no number is given. Activity calls are given as the source filed them. Unless noted, the call rests on the fitted dose curve; in most records, active means well fitted curve in the direction sought with a large enough effect in the repeat runs; inconclusive means weak or mixed curves; inactive means no such curve, though single readings can be large; an effect the other way counts as inactive or inconclusive.
How the values were obtained:
[1] = A CellTox Green Cytotoxicity Assay to monitor cytotoxicity in HEK293 cells - 8 hour (AID 1224884); further: nearly all actives have a fitted effect of over 35% in size
Method in brief: (§1)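 Seeding of HEK293 cells together with cytotoxicity dye preceded a 5 h incubation at 37 C/5% CO2. Test compounds in DMSO were then added and fluorescence monitored across 40 h.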

[2] = qHTS RealTime-Glo MT Cell Viability Assay in HepG2 cells - 16 hour (AID 1224885); further: nearly all actives have a fitted effect of over 50% in size
Method in brief: (§2)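 Cell number in HepG2 cultures estimated from NanoLuc luminescence generated by metabolic reduction of a prosubstrate by living cells. The homogeneous, nonlytic format allowed repeated reads at 0, 8, 16, 24, 32 and 40 h of compound exposure.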

[3] = qHTS RealTime-Glo MT Cell Viability Assay in HEK293 cells - 24 hour (AID 1224886); further: nearly all actives have a fitted effect of over 50% in size; further: potency means the concentration at half of the fitted maximal effect
Method in brief: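 Homogeneous bioluminescent viability format in HEK293 cells (600 cells/well). Following 5 h at 37 C/5% CO2, 23 nL compound was pintooled; the signal was measured repeatedly during 40 h incubation.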

[4] = A CellTox Green Cytotoxicity Assay to monitor cytotoxicity in HEK293 cells - 16 hour (AID 1224888); further: nearly all actives have a fitted effect of over 35% in size
Method in brief: as §1

[5] = qHTS RealTime-Glo MT Cell Viability Assay in HepG2 cells - 0 hour (AID 1224889); further: nearly all actives have a fitted effect of over 50% in size
Method in brief: as §2

[6] = A CellTox Green Cytotoxicity Assay to monitor cytotoxicity in HepG2 cells - 8 hour (AID 1224890); further: nearly all actives have a fitted effect of over 45% in size
Method in brief: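 Nonlytic assay: viable cells exclude the dye, so fluorescence scales with cell death. HepG2 at 600 cells/well, compounds added after 5 h, signal read across 40 h.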

[7] = molecular target: Androgen receptor (Homo sapiens) (UniProt P10275); experiment: qHTS assay to identify small molecule antagonists of the androgen receptor (AR) signaling pathway using the MDA cell line in the presence of 0.5 nM R1881 (AID 1259243); further: nearly all actives have a fitted effect of over 50% in size
Chain of Androgen receptor (Homo sapiens) (P10275 whole entry, looked up): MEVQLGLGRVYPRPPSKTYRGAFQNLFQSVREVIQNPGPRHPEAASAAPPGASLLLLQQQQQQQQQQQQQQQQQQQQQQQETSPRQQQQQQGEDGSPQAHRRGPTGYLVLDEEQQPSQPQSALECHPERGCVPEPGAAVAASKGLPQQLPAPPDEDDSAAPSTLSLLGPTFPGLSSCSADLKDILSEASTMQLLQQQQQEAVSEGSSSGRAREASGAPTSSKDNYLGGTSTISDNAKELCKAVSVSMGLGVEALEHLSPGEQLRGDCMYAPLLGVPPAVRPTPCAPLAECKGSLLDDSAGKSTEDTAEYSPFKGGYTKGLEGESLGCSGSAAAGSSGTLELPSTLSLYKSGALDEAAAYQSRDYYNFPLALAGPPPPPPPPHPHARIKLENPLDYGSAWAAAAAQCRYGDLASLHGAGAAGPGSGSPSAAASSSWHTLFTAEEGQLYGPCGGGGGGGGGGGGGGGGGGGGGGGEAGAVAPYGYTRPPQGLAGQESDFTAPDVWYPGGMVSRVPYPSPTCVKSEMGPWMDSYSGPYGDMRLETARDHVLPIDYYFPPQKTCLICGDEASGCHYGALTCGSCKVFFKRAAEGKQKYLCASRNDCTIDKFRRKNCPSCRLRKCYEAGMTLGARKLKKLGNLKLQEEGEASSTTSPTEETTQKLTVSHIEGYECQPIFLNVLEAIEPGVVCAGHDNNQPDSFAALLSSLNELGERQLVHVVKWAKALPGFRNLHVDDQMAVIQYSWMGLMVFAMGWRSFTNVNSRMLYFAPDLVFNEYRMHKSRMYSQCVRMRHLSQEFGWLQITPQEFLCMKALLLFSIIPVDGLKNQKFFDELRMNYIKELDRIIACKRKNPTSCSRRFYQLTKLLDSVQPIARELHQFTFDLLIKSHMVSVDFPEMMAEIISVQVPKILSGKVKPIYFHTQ
Method in brief: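 We exposed MDA-kb2 cells to compounds under 0.5 nM R1881 stimulation for 16 hr at 37C and quantified MMTV-driven luciferase by luminescence.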

[8] = molecular target: Estrogen receptor (Homo sapiens) (UniProt P03372); experiment: qHTS assay to identify small molecule antagonists of the estrogen receptor alpha (ER-alpha) signaling pathway using the BG1 cell line in the presence of 0.1 nM 17-beta-estradiol (AID 1259244); further: nearly all actives have a fitted effect of over 50% in size; further: potency means the concentration at half of the fitted maximal effect
Chain of Estrogen receptor (Homo sapiens) (P03372 whole entry, looked up): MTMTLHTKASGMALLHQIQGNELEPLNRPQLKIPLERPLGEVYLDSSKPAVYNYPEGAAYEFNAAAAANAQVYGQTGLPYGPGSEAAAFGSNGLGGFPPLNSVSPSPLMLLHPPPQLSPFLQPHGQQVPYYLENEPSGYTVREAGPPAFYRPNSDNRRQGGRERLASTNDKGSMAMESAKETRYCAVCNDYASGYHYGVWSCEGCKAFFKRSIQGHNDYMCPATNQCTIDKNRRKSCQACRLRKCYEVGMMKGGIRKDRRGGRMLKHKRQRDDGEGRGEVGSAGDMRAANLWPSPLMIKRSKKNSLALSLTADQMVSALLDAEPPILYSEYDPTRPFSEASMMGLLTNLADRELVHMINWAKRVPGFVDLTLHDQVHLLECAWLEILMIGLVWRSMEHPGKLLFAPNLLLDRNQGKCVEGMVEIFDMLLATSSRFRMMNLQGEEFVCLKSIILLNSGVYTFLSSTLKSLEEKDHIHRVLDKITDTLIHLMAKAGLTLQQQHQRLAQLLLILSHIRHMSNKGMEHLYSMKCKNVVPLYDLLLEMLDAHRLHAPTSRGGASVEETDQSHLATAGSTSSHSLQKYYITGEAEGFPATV
Method in brief: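 VM7Luc4E2; 4xERE-luciferase; 0.1 nM E2 final; 22 h co-incubation, 37C; ONE-Glo luminescence after 30 min at room temperature.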

[9] = qHTS assay to identify small molecule HDAC inhibitors (AID 1259364);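 further: wild-type HCT-116 cells with endogenous class I/II HDAC activity; top concentration of the series differs between compounds; nearly all actives have a fitted effect of over 45% in size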
Method in brief: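 Relative class I and II HDAC activity is taken from the luminogenic signal in HCT-116 cells, with compound exposure 2 hr and reagent development 30 min at room temperature.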

[10] = qHTS assay to identify small molecule agonists of the sonic hedgehog signaling (Shh) pathway (AID 1259368; calls by dose curve;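 further: NIH/3T3-derived 3T3Gli1-Luc cells carrying a stable Gli1-driven firefly luciferase reporter; series mostly up to about 92 µM; nearly all actives have a fitted effect of over 15% in size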)
Method in brief: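 Mouse fibroblast (NIH/3T3) reporter cells with stably integrated Gli1-Luc were treated 24 hr with compound; firefly luciferase luminescence served as the read-out.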

[11] = qHTS assay to identify small molecule antagonists of the sonic hedgehog signaling (Shh) pathway (AID 1259369; calls by dose curve; further: nearly all actives have a fitted effect of over 45% in size; further: potency means the concentration at half of the fitted maximal effect)
Method in brief: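 Conditioned medium drives Shh signalling in 3T3Gli1-Luc cells; compounds in DMSO co-applied, 24hr at 37 C, then luciferase luminescence.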

[12] = qHTS RealTime-Glo MT Cell Viability Assay in HEK293 cells - 8 hour (AID 1224887)
Method in brief: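 Tox21 screen in HEK293 using RealTime-Glo MT chemistry, with cells and reagent co-dispensed. Luminescence proportional to viable cell number was captured at intervals during 40 h compound exposure at 37 C.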

[13] = qHTS assay to identify small molecule antagonists of the estrogen receptor alpha (ER-alpha) signaling pathway using the BG1 cell line in the presence of 0.1 nM 17-beta-estradiol - cell viability counter screen (AID 1259241); further: nearly all actives have a fitted effect of over 40% in size
Method in brief: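 Cells were plated and left 24 hr, compounds in DMSO were pinned in, 17beta-estradiol was added to 0.1 nM final, and after 22 hr CellTiter-Fluor reagent was added for 30 min before fluorescence was read.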

[14] = qHTS assay to identify small molecule antagonists of the androgen receptor (AR) signaling pathway using the MDA cell line in the presence of 0.5 nM R1881 - cell viability counter screen (AID 1259242); further: nearly all actives have a fitted effect of over 45% in size; further: potency means the concentration at half of the fitted maximal effect
Method in brief: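 R1881 at 0.5 nM final stimulated MDA-kb2 cells during 16 hr compound treatment at 37C. Cytotoxicity read: CellTiter-Fluor fluorescence after 30 min.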

[15] = qHTS assay to identify small molecule HDAC inhibitors - cell viability counter screen (AID 1259365)
Method in brief: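 Counter screen in wild-type HCT-116 cells: compounds dissolved in DMSO are pin-transferred onto overnight-plated cells and left 2hr at 37C. ATP-based CellTiter-Glo luminescence then measures viable cells.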

[16] = qHTS assay to identify small molecule agonists of the sonic hedgehog signaling (Shh) pathway - cell viability counter screen (AID 1259366); further: nearly all actives have a fitted effect of over 50% in size
Method in brief: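 Cells are plated at 2,000 per well and left 4hr at 37C, 5% CO2 before compound addition. After 23hr of treatment, CellTiter-Fluor reagent is added for 1hr at 37C and fluorescence is measured.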

[17] = qHTS assay to identify small molecule antagonists of the sonic hedgehog signaling (Shh) pathway - cell viability counter screen (AID 1259367); further: nearly all actives have a fitted effect of over 55% in size
Method in brief: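 Seed 3T3 Gli1-Luc cells at 2,000 per well; incubate 4 hr; add compound in DMSO, then conditioned medium; incubate at 37C with 5% CO2; add CellTiter-Fluor after 23 hr; read fluorescence 1 hr later.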

[18] = molecular target: Estrogen receptor beta (Homo sapiens) (UniProt Q92731); experiment: qHTS assay to identify small molecule agonists of the estrogen receptor beta (ER-beta) signaling pathway (AID 1259377; active means well fitted activation curve with a large enough effect in the signal ratio in the repeat runs, not every such curve was filed as active; the % refers to the signal ratio)
Chain of Estrogen receptor beta (Homo sapiens) (Q92731 whole entry, looked up, the tested form may be a part): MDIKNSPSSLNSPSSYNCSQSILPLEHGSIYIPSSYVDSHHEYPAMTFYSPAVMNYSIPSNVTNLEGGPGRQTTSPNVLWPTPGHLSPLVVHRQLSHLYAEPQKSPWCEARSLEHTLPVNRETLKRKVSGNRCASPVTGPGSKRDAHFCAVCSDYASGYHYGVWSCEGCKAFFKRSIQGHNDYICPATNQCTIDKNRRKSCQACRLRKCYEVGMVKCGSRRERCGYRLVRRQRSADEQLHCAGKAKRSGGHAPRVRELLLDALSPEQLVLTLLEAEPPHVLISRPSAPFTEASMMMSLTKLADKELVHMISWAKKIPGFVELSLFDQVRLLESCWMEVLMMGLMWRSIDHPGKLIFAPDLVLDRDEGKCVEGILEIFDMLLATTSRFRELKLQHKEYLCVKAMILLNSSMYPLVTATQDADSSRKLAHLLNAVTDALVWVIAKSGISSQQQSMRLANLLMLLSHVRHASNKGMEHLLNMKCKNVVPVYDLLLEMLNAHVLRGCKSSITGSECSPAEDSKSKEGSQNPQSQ
Method in brief: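 Agonist mode cell assay in GripTite HEK293T cells expressing an ER-beta fusion that drives beta-lactamase from an Upstream Activator Sequence; 16 hr compound exposure at 37C, then 2 h LiveBLAzer B/G FRET substrate at room temperature, fluorescence read-out.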

[19] = molecular target: Estrogen receptor beta (Homo sapiens) (UniProt Q92731); experiment: qHTS assay to identify small molecule antagonists of the estrogen receptor beta (ER-beta) signaling pathway (AID 1259378; active means well fitted inhibition curve with a large enough effect in the signal ratio in the repeat runs, not every such curve was filed as active; the % refers to the signal ratio)
Method in brief: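 ER-beta-UAS-bla HEK293T cells in 2% charcoal-stripped FBS medium treated with compound plus 1nM final 17-beta-estradiol for 16 hr at 37C. Beta-lactamase reporter read by FRET substrate fluorescence after 2 hours at room temperature.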

Structure (SMILES)	Potency [1]	Potency [2]	Potency [3]	Potency [4]	Potency [5]	Potency [6]	Potency [7]	Potency [8]	Potency [9]	Potency [10]	Potency [11]	Potency [12]	Potency [13]	Potency [14]	Potency [15]	Potency [16]	Potency [17]	outcome [18]	Potency [19]
Cc1ccc(N=Nc2c(O)ccc3ccccc23)c(C)c1	inactive	inactive	inactive	inactive	inactive	inactive	inactive	inactive	inactive	inactive	inactive	–	–	–	–	–	–	–	–
N#Cc1ccc(C/C(=N/NC(=O)Nc2ccc(OC(F)(F)F)cc2)c2cccc(C(F)(F)F)c2)cc1	inactive	–	inactive	inactive	inactive	inactive	inactive	inactive	inactive	inactive	–	inactive	inactive	inactive	inactive	inactive	inactive	–	–
O=C1c2ccccc2C(=O)c2c(Cl)cccc21	inactive	inactive	–	–	inactive	inactive	–	inactive	–	inactive	inactive	–	inactive	inactive	inactive	inactive	inactive	–	–
CCc1c(C)cc(N)c(CC)c1N	inactive	–	inactive	inactive	inactive	inactive	inactive	inactive	inactive	inactive	inactive	inactive	inactive	inactive	inactive	inactive	inactive	inactive	inactive
c1ccc(C[P+](c2ccccc2)(c2ccccc2)c2ccccc2)cc1	inactive	inactive	1.74 µM (active)	inactive	inactive	inactive	–	1.22 µM (active)	inactive	inactive	5.45 µM (active)	–	–	10.9 µM (active)	inactive	–	–	–	–
O=C1CCC(=O)N1	inactive	inactive	–	–	inactive	inactive	inactive	inactive	inactive	inactive	inactive	–	inactive	inactive	inactive	inactive	inactive	inactive	inactive
CC(c1cc(C(C)(C)C)cc(C(C)(C)C)c1O)c1cc(C(C)(C)C)cc(C(C)(C)C)c1O	inactive	inactive	–	inactive	inactive	inactive	–	inactive	inactive	inactive	inactive	inactive	inactive	inactive	inactive	inactive	inactive	–	inactive
